NADH coupling: blocks coupling enzymes of NAD/NADH assays; coupled PK/LDH NADH assays, four targets; IC50, µM (top dose mostly 10 µM); 65,000 tested, 0.02% active; AID 774;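 active = single-dose screening hits from any of four coupled enzyme assays that gave an IC50 when retested across doses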;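 note: the DPM-DC format reads NADH fluorescence rather than 340 nm absorbance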
DPM-DC inhibit: blocks S. pneumoniae diphosphomevalonate decarboxylase; purified DPM-DC, PK/LDH coupled NADH fluorescence; calls only at 10 µM; 65,000 tested, 0.49% active;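 active = the 320 compounds with the highest percent inhibition in the single-dose primary screen, excluding strongly autofluorescent ones, cut at about 32% in these data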;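 note: kinetic rate of NADH fluorescence loss reporting ADP formed by the decarboxylase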
PMK inhibit: inhibitors of Streptococcus pneumoniae phosphomevalonate kinase; 65,000 tested, 0.49% active; purified PMK, PK/LDH-coupled NADH absorbance 340 nm; inhibition, % at 10 µM;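 active = top-ranked compounds by inhibition in the single 10 µM screen, taking a fixed number of the strongest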
Spn MK inh: S. pneumoniae mevalonate kinase inhibition; purified MK, PK/LDH-coupled NADH absorbance 340 nm; inhibition, % at 10 µM; 65,000 tested, 0.48% active; AID 555;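 active = ranked among the strongest by inhibition in the single 10 µM screen, a fixed top-ranked set picked for dose follow-up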
Abs 340nm: compounds absorbing at 340 nm. compound absorbance at 340 nm, fold over control. fold change at 10 µM. 65,000 tested, under 10 active. AID 708;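 active = at 10 µM dose, initial 340 nm absorbance at least 2 fold that of control wells; inactive = change under 2 fold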;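 note: initial absorbance extrapolated from kinetic A340 decline of NADH oxidation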
Autofluor 339: intrinsic fluorescence of library compounds, ex339/em460 – biochemical, MLSMR library, data from DPM-DC assay, artefact control, profiling panel; fluorescence fold increase at 10 µM; 65,000 tested, 5.5% active; compound autofluorescence, ex339/em460 nm, NADH buffer; hits give high values; 1 = no-compound wells, NADH background; AID 709;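 active = at 10 µM, mean starting fluorescence two-fold or more over control wells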;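 note: signal is the first read of a kinetic run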
Of the large screens only hits and unclear results are named; the others gave an inactive call. Most compounds without a hit are left out; they make up all but 6.8% or so of the library.

Cc1cc(N2CCCC2)nc(-c2ccccc2O)n1	Autofluor 339 2.64
COc1ccc(Cn2c(SCC(=O)NCc3ccco3)nc3ccsc3c2=O)cc1	none
CCOC(=O)c1cnc(-n2nc(C)cc2C)nc1NC	none
CC(C)C(c1nnnn1Cc1ccccc1)N1CCN(Cc2ccc3c(c2)OCO3)CC1 (stereo not drawn)	none
CCc1nc(-c2cc3ccc(C)cc3[nH]c2=O)no1	Autofluor 339 4.5 (not shown: DPM-DC inhibit)
COCCCNC(=O)c1cc2c(=O)n3cccc(C)c3nc2n(C(C)C)c1=N	Autofluor 339 5.07 (not shown: DPM-DC inhibit)
CCOC(=O)c1c(NC(=O)c2nc3n(n2)C(C(F)F)CC(C)N3)sc2c1CCCC2 (stereo not drawn)	Autofluor 339 5.1 (not shown: DPM-DC inhibit)
O=C(NCCN1CCN(c2ccccc2F)CC1)c1cccn2c(=O)c3ccccc3nc12	Autofluor 339 3.1
CCCCCNC(=O)c1ccc2c(=O)n(CC3CCCO3)c(=O)[nH]c2c1 (stereo not drawn)	Autofluor 339 2
CCCC(=O)Nc1ccc(-c2nc3cc(C)c(C)cc3o2)cc1	Autofluor 339 3.79 (not shown: DPM-DC inhibit)
CCC(=O)Oc1ccc2c(C)c(Cl)c(=O)oc2c1	Autofluor 339 2.2 (not shown: DPM-DC inhibit)
CCN(CC)C(=O)c1sc2nc(-c3ccccn3)[nH]c(=O)c2c1C	DPM-DC inhibit active, Autofluor 339 3.4
Cc1ccc(Cl)cc1N1CCN(C(=O)c2cc3c(=O)n(C)c4ccccc4c3n2C)CC1	none
COc1ccc2c(c1)c(C(=O)CNc1nc(C)cs1)c(C)n2C	PMK inhibit 27.0
OCCNc1nc(N2CCN(Cc3ccccc3)CC2)nc2ccccc12	Autofluor 339 2
CC1CN(Cc2nc3c(c(=O)n(C)c(=O)n3C)n2Cc2ccc(Cl)cc2)CC(C)O1 (stereo not drawn)	none
COc1cccc(NC(=O)CN2C(=O)COc3ccc(Cl)cc32)c1	none
c1ccc(-c2csc(-n3cnnn3)n2)cc1	none
COC(=O)CSc1ncc(C#N)c(N)n1	none
S=c1nc(C2CCCCC2)[nH][nH]1	none
Cc1ccc2cc3c(NC(=O)c4ccco4)nn(C)c3nc2c1	DPM-DC inhibit active, Autofluor 339 2.9
O=C(CCn1c(=O)oc2ccccc21)NCCCN1CCCC1=O	none
Cc1ccc(-c2cc(C(F)(F)F)n3ncc(C(=O)N4CCN(C)CC4)c3n2)cc1	none
N#Cc1nc(-c2cccs2)oc1NCC1CCCO1 (stereo not drawn)	Autofluor 339 2.26 (not shown: DPM-DC inhibit)
CCCNC(=O)CCC(=O)Nc1ncc(-c2ccc(C)cc2)n1C	none
CCc1c(-c2ccccc2)nc2nc(C)c(C)nn12	Autofluor 339 2.1 (not shown: DPM-DC inhibit)
CCCCCC(=O)Nc1ccc2oc(-c3cccnc3)nc2c1	Autofluor 339 3.7 (not shown: DPM-DC inhibit)
Cc1nc2cc(C(=O)O)ccc2s1	none
COc1ccc(C(c2nnnn2CC2CCCO2)N2CCN(c3ccccc3)CC2)cc1 (stereo not drawn)	DPM-DC inhibit active, PMK inhibit 77, Spn MK inh 66
CC(=O)Nc1nonc1NC(=O)CSc1ncn[nH]1	none
CC(=O)OC(/C(O)=C(\C#N)c1nc2ccccc2[nH]1)c1ccccc1 (stereo not drawn)	none
CCOc1c(Br)cc(C2NS(=O)(=O)N=C3CCCCCN32)cc1OC (stereo not drawn)	none
CCCN(CCC)c1nc2ccccc2nc1C(C#N)C(=O)OCCOC (stereo not drawn)	none
Cc1c(O)c(CN2CCCC(C)C2)cc2c3c(c(=O)oc12)CCC3 (stereo not drawn)	Autofluor 339 2.5 (not shown: DPM-DC inhibit)
C=CCn1c(=O)c(C#N)cc2c(=O)n3ccccc3nc21	Autofluor 339 4.77 (not shown: DPM-DC inhibit)
CC#CCCCC(=O)Nc1ccccc1C(=O)O	none
CCOC(=O)CCc1c(C)c2ccc(OCc3nn[nH]n3)cc2oc1=O	Autofluor 339 3.78 (not shown: DPM-DC inhibit)
c1ccc(-c2nc3nonc3nc2-c2ccccc2)cc1	none
Cc1nn(C)c(N)c1C(O)(c1nccn1C)C(F)(F)F (stereo not drawn)	none
O=C(CCc1nc(-c2ccccc2F)no1)NCCc1ccccc1Cl	none
CC(C)CNC(=O)c1c(N)n(/N=C/c2cccnc2)c2nc3ccccc3nc12	Autofluor 339 2.3 (not shown: DPM-DC inhibit)
COC(=O)c1cc(COc2ccc3c4c(c(=O)oc3c2)CCCC4)c(C)o1	Autofluor 339 2.2 (not shown: DPM-DC inhibit)
COc1ccc(N2CCN(CCNS(=O)(=O)c3cccc4nsnc34)CC2)cc1	DPM-DC inhibit active, PMK inhibit 33.0
Cn1c(=O)c2c(ncn2CC(O)CNc2ccc(Br)cc2)n(C)c1=O (stereo not drawn)	none
CC(NC(=O)Nc1ccccc1)C(c1cccs1)N1CCN(C)CC1 (stereo not drawn)	none
Cn1nnnc1SCc1cn2cccnc2n1	Autofluor 339 3.3 (not shown: DPM-DC inhibit)
COc1ccc(C2=CC(c3ccc(Cl)cc3)n3cnnc3N2)cc1OC (stereo not drawn)	none
Cc1cccn2c(=O)c3cc(C(=O)NCc4ccco4)c(=N)n(C(C)C)c3nc12	Autofluor 339 2.27 (not shown: DPM-DC inhibit)
CCN(CC)S(=O)(=O)c1ccc2oc(C(=O)Nc3ccc(OC)cc3OC)c(C)c2c1	none
CCc1cc2c(CN3CCN(C)CC3)cc(=O)oc2cc1O	Autofluor 339 3.8 (not shown: DPM-DC inhibit)
Cc1cc(N)n2ncc(-c3ccccc3)c2n1	none
O=C(CSc1ncnc2c1cnn2-c1ccccc1)Nc1ccc2c(c1)OCO2	DPM-DC inhibit active
COc1ccc(Cl)cc1CN1CCN(c2nc(C)cc(C)c2C#N)CC1	none
COc1c(Br)cc2c(C)c(C(=O)O)oc2c1Br	Spn MK inh 43.0
CC(=O)NCCn1c(SCc2cc(=O)n3cc(Cl)ccc3n2)nc2ccccc2c1=O	DPM-DC inhibit active, Autofluor 339 2.13
Cc1cc(NC(=O)CN2C(=O)C3CC=CCC3C2=O)no1 (stereo not drawn)	none
CCN1C(=O)CSc2ccc(C(=O)NCCCN3CCOCC3)cc21	none
Cc1ccc(S(=O)(=O)Nc2nc3ccccc3nc2NCc2ccco2)cc1C	Autofluor 339 2.1
CCn1c(=O)cc(SCC(=O)NCc2ccccn2)c2ccccc21	none
CCOc1cc(-c2nnc(-c3ccco3)o2)cc(OCC)c1OCC	Autofluor 339 2
CC1(C)CC(=O)C2=C(C1)OC(N)=C(C#N)C2Cc1ccccc1 (stereo not drawn)	none
O=C(c1ccco1)N1CCN(Cc2ccccc2C(F)(F)F)CC1	Spn MK inh 48
O=C(CSc1nnc(-c2cccs2)o1)OCc1ccccc1	none
CCOC(=O)Nc1ccc2c(CN3C(=O)NC4(CCCC4)C3=O)cc(=O)oc2c1	Autofluor 339 3.3 (not shown: DPM-DC inhibit)
COc1ccc(OC)c(NC(=O)c2c(NC(=O)CNCc3ccco3)sc3c2CCC3)c1	Autofluor 339 2.3 (not shown: DPM-DC inhibit)
O=C(c1ccccc1)N(Cc1ccc2c(c1)OCO2)Cc1nc2ccccc2c(=O)[nH]1	none
Cc1cc(=O)oc2cc(NC(=O)CCCC(=O)O)ccc12	Autofluor 339 5 (not shown: DPM-DC inhibit)
O=C(NCc1cccs1)C1CCC(=O)N1C1CCCCC1 (stereo not drawn)	none

Source: PubChem (SRMLSC)
